Screening data as filed in PubChem BioAssay.
Rows were chosen to be rich in hits. Some 0.9% of all compounds tested hit in one or more screens of this group.
CDC25B-CDK2 inh = human CDC25B-CDK2/CyclinA binding inhibition. P30305+P24941. HTRF CDC25B-CDK2/CyclinA binding, anti-His/anti-Flag; active compounds read high. z-score (concentration not given with the values). 94,000 compounds, 0.72% hits; in the data active = z-score above about 3.2
HIV TAR-Tat = HIV-1 TAR-Tat binding disruption; HIV-1 TAR RNA, Tat peptide displacement FRET; active compounds read high; z-score (no concentration beside the values); 100,000 compounds, 0.6% hits; active = z-score of 3 or more in at least 2 runs
Of the large screens only hits and unclear results are named; the others gave an inactive call.

CNC(=O)c1cc(=O)n(CC(=O)Nc2sc3c(c2C(=O)OC)CCC3)c2ccccc12	HIV TAR-Tat 8.3 (no result: CDC25B-CDK2 inh)
CCOc1ccc(C2C3=C(Nc4nc(N)[nH]c(=O)c42)c2ccccc2C3=O)cc1 (centres undefined)	CDC25B-CDK2 inh 14
O=C(NCC1CCCO1)c1cccc(N2C(=O)c3ccc([N+](=O)[O-])cc3C2=O)c1 (centres undefined)	CDC25B-CDK2 inh 3.5 (no result: HIV TAR-Tat)
CC1CCN(C(=O)c2c3c(nc4ccccc24)C(=O)N(C2CCCCC2)C3)CC1	none (no result: CDC25B-CDK2 inh)
COc1ccc(OC)c(S(=O)(=O)N2CCN(c3nc4ccccc4n4cccc34)CC2)c1	none
CC1CCN(c2cc(C(=O)O)c3cc(N)ccc3n2)CC1	none (no result: CDC25B-CDK2 inh)
O=C(CSc1cn(CC(=O)N2CCCCC2)c2ccccc12)N1CCOCC1	none (no result: CDC25B-CDK2 inh)
Cn1c(=O)c2c(-c3ccccc3Br)n(C[C@H]3CCCO3)cc2n(C)c1=O	none
Clc1cccc(N2CCN(C3=NCCN3)CC2)c1	none
O=C1c2ccccc2-c2onc3c(N4CCOCC4)cc(Nc4cccc(F)c4)c1c23	none
Nc1ccc2nc(SCC(=O)c3ccc(-c4ccccc4)cc3)sc2c1	CDC25B-CDK2 inh 17 (no result: HIV TAR-Tat)
O=C(O)c1cc(O)c2c(c1)C(=O)c1cc(O)cc(O)c1C2=O	HIV TAR-Tat 9.5 (no result: CDC25B-CDK2 inh)
O=C1CCN(c2cc(Nc3cccc(F)c3)c3c4c(onc24)-c2ccccc2C3=O)CC1	CDC25B-CDK2 inh 7.78, HIV TAR-Tat 17.2
Cc1cc(C)nc(SN=C2C=C(Cl)C(=O)C(Cl)=C2)n1	CDC25B-CDK2 inh 15 (no result: HIV TAR-Tat)
Nc1ccc2nc(-c3ccc(Cl)cc3)[nH]c2c1	HIV TAR-Tat 5.1
Cc1cccc(Nc2nn3c(=O)c4cc5c(cc4nc3s2)OCO5)c1	HIV TAR-Tat 13 (no result: CDC25B-CDK2 inh)
O=[N+]([O-])c1ccc(N2CCN(c3ccccc3)CC2)s1	none (no result: CDC25B-CDK2 inh)
CSc1nnc(SCC(=O)N2CCC(C(F)(F)F)CC2)s1	none (no result: HIV TAR-Tat)
O=c1[nH]c2ccc(NCc3ccc(-c4ccc(Cl)cc4)o3)cc2[nH]1	CDC25B-CDK2 inh 10.3
CCc1nc(-c2csc(S(=O)(=O)Nc3ccc(OC)cc3OC)c2)no1	none (no result: CDC25B-CDK2 inh)
Cc1ccc2cc3c(nc2c1)N(S(=O)(=O)c1ccc(Cl)cc1)CC3	none
O=c1[nH]c2ccc(NCc3ccccn3)cc2[nH]1	CDC25B-CDK2 inh 13
CC(C)CC(NC(=O)CCN)C(=O)O (centres undefined)	none (no result: CDC25B-CDK2 inh)
c1cnc2sc(N3CCC4(CC3)OCCO4)nc2c1	none (no result: HIV TAR-Tat)
CNc1nc2cccnc2s1	CDC25B-CDK2 inh 8.24 (no result: HIV TAR-Tat)
COc1ccc(S(=O)(=O)N2CCN(c3cc(N4CCCCC4)nc(C)n3)CC2)cc1C	none
O=C1CCCc2oc3c(cc(NS(=O)(=O)c4cccc([N+](=O)[O-])c4)c4ccccc43)c21	none (no result: HIV TAR-Tat)
Oc1ccc(Cl)cc1Cc1cc(Cl)ccc1O	none (no result: CDC25B-CDK2 inh)
CCCC(NC(=O)C1CCN(c2ncnc3c2nc2n3CCCCC2)CC1)c1cccs1 (centres undefined)	none (no result: CDC25B-CDK2 inh)
C=CCSc1nnc(NC(=O)c2cc(=O)c3cc(Cl)ccc3o2)s1	none
Cc1cc(=O)n2[nH]c(C)c(-c3ccc(Cl)cc3)c2n1	none (no result: HIV TAR-Tat)
OC(CN1CCN(c2cccc(Cl)c2)CC1)c1ccc2c(c1)CCN2 (centres undefined)	none
O=C(O)c1cc(O)c(O)c(O)c1	HIV TAR-Tat 6.76 (no result: CDC25B-CDK2 inh)
O=C(CSc1ccc([N+](=O)[O-])cc1Cl)NCc1ccccc1	CDC25B-CDK2 inh 15 (no result: HIV TAR-Tat)
CC1CCN(c2nc(N)c([N+](=O)[O-])c(Nc3ccccc3)n2)CC1	none (no result: CDC25B-CDK2 inh)
O=C(Nc1ccc(S(=O)(=O)Nc2ncccn2)cc1)c1nn(-c2ccccc2)ccc1=O	none
CCN1C(=O)C(O)(CC(=O)c2ccc(F)cc2)c2ccccc21 (centres undefined)	none
Cn1c(=O)c(=O)n(C)c2cc(S(=O)(=O)CCC(=O)NC3CCCc4ccccc43)ccc21 (centres undefined)	none
O=C(O)c1cc(-c2ccccc2)nc2ccccc12	none
O=c1cc(-c2ccccc2)nc2nc(-c3ccco3)[nH]n12	HIV TAR-Tat 6.53
O=c1[nH]c2ccc(NCc3ccc(-c4ccccc4F)o3)cc2[nH]1	CDC25B-CDK2 inh 4.65
COc1ccc(OC)c(-c2noc(N3CCN(c4ccc(F)cc4)CC3)n2)c1	none (no result: CDC25B-CDK2 inh)
Cc1ccc2cc(CCNC(=O)Cc3cccs3)c(=O)[nH]c2c1C	none (no result: HIV TAR-Tat)
O=C(Cn1nc2c3sccc3ncn2c1=O)Nc1ccccc1F	none (no result: CDC25B-CDK2 inh)
O=C(Cn1ncc2c1-c1ccccc1OC2)N1CCN(c2ccc(Cl)cc2)CC1	none
C=CCNc1nc2c3ccccc3n(C(C)=O)c2s1	none
O=C(CSc1nncn2c1cc1occc12)Nc1ccc(Br)cc1F	none (no result: CDC25B-CDK2 inh)
Cc1ccc(NC(=O)c2ccc(Cl)c(Cl)c2)c(C)c1	none (no result: HIV TAR-Tat)
CC1=C(c2ccc(C)cc2)S(=O)(=O)NC1=NCc1ccccc1F	none
CSc1nnc(S/C(C(C)=O)=C(/C)O)s1	CDC25B-CDK2 inh 16 (no result: HIV TAR-Tat)
Oc1ccc(CN2CCN(c3ccccc3)CC2)c2cccnc12	none (no result: CDC25B-CDK2 inh)
COc1cccc(-c2nc3c(c(=O)[nH]2)Cc2cccc(OC)c2O3)c1O	HIV TAR-Tat 12
CC1CCc2c(sc3c2CSC(C(=O)Nc2ccc(F)cc2F)=C3)C1 (centres undefined)	none (no result: CDC25B-CDK2 inh)
CCOC(=O)C(=O)CC(=O)c1ccc2c(c1)OCCO2	none
CC1CCN(C(=O)c2nn(C)c3c2CCc2sccc2-3)CC1	none (no result: CDC25B-CDK2 inh)
O=C(c1noc2c1CCCCC2)N1CCN(c2ccccn2)CC1	none (no result: CDC25B-CDK2 inh)
Cc1nn(C(C)C(=O)NCCN(C)C)c(=O)c2c1sc1ccccc12 (centres undefined)	none
O=C(c1ccccc1)N1c2ncnn2C2(CCCCC2)[C@@H]2CCCC[C@@H]21	none
CC(C)c1ccc(-c2c(NC(C)c3ccccc3)c(=O)c2=O)cc1 (centres undefined)	none (no result: CDC25B-CDK2 inh)
O=C(O)CN(CC(=O)O)CC(=O)O	CDC25B-CDK2 inh 3.6 (no result: HIV TAR-Tat)
O=C(O[C@@H]1Cc2c(O)cc(O)cc2O[C@@H]1c1cc(O)c(O)c(O)c1-c1c([C@H]2Oc3cc(O)cc(O)c3C[C@H]2O)cc(O)c(O)c1O)c1cc(O)c(O)c(O)c1	HIV TAR-Tat 4.7 (no result: CDC25B-CDK2 inh)
CCC(=O)NCC(c1ccco1)S(=O)(=O)c1cccs1 (centres undefined)	none (no result: CDC25B-CDK2 inh)
O=S(=O)(O)c1ccc2[nH]c(=S)sc2c1	none (no result: HIV TAR-Tat)
CCOC(=O)CSc1ccc([N+](=O)[O-])cc1Cl	none (no result: HIV TAR-Tat)
COc1cc(O)c2c(c1)C(=O)c1cc(C)cc(O)c1C2=O	none (no result: CDC25B-CDK2 inh)
O=C(OCC#CC#CCOC(=O)c1cccnc1)c1cccnc1	none (no result: HIV TAR-Tat)
Clc1ccccc1Sc1nc2ccccc2n2cnnc12	none (no result: HIV TAR-Tat)
CCc1ccc(S(=O)(=O)Nc2cc3c4c(oc3c3ccccc23)CCCC4=O)cc1	CDC25B-CDK2 inh 18 (no result: HIV TAR-Tat)
c1cc(CNc2ccc3c(c2)OCO3)ccn1	none
O=C(c1cc2c(s1)-c1ccccc1OC2)N1CCN(C2CCCCC2)CC1	none
Cc1ccc(Cc2nnc(-c3ccc(N)cc3Cl)o2)cc1	none (no result: CDC25B-CDK2 inh)
COc1ccc(S(=O)(=O)Nc2ccc(F)cc2)cc1OC	none
CC1=C(C(=O)OCC2CCCO2)C(c2ccccc2C)C2=C(CC(C)(C)CC2=O)N1 (centres undefined)	HIV TAR-Tat 5
CC(C)Cc1nnc2sc(NC(=O)c3ccco3)nn12	HIV TAR-Tat 11
Cc1cc(C)c(S(=O)(=O)Nc2cc(Br)c(O)c3ccccc23)c(C)c1	CDC25B-CDK2 inh 19 (no result: HIV TAR-Tat)
